Most compounds without a hit are left out; they make up all but 0.65% or so of the library.
AMA1 RON2 block = disrupts binding of P. falciparum AMA1 to RON2 | Potency, µM (highest dose often 58.2 µM), hits mostly inhibitors | AlphaScreen AMA1-biotinylated RON2 peptide binding | hit rate 0.2% among 360,000; active means well fitted inhibition curve with a large enough effect; inconclusive means small, poorly fitted or top-dose-only effect; inactive means no such curve, though single readings can be large or run the other way; further: nearly all actives have a fitted effect of over 45% in size
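AMA1 (3D7) with his tag at 25 nM final met compounds first, then biotinylated RON2 peptide at 25 nM; detection used donor plus acceptor beads, 10 µg/mL apiece, read by AlphaScreen after 30 min at room temperature.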
SARS PLpro yeast = blocks SARS-CoV papain-like protease in a yeast assay | S. cerevisiae expressing SARS-CoV PLpro, growth rescue | Potency, µM (top dose mostly 32.9 µM), usual class: activators | hit rate 0.19% among 330,000; further: nearly all actives have a fitted effect of over 55% in size
NS1 inh = influenza NS1 inhibition; Potency, µM (top dose mostly 46.1 µM); hit rate 0.4% among 270,000; AID 2326; further: actives are rising curves; nearly all actives have a fitted effect of over 50% in size
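Read-out: OD600 growth recovery of NS1-expressing budding yeast. Cells grown overnight at 30C in -URA glucose medium, washed, resuspended and diluted 1:100 in 2% galactose assay medium, pH 6.0. Same strain lacking NS1 served as positive control.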
Each line names hits and unclear results; the compound was inactive in the other large screens. Unless noted, the call rests on the fitted dose curve.

C=CCN(CC=C)Cc1c(O)ccc2c1oc(=O)c1ccccc12	AMA1 RON2 block 21µM (no result: SARS PLpro yeast, NS1 inh)
O=S(=O)(c1ccc2c(c1)OCCO2)C1CCC(O)CC1 (configuration not stated)	none (no result: AMA1 RON2 block, NS1 inh)
CC1CCN(S(=O)(=O)c2ccc3c(c2)CCC(=O)N3CC(=O)Nc2cccc(C#N)c2)CC1	none (no result: AMA1 RON2 block, NS1 inh)
Cc1ccc(-n2ncc(-c3n[nH]c(=S)o3)c2N)cc1C	none (no result: SARS PLpro yeast, NS1 inh)
O=C1OC(C(=O)NCc2ccccc2)Cc2ccccc21 (configuration not stated)	none (no result: NS1 inh)
Cc1ccc(C)c(OC(=O)c2cccnc2)c1	none
O=C(O)c1ccc(NC2=C/C(=N/S(=O)(=O)c3ccccc3)c3ccccc3C2=O)cc1	AMA1 RON2 block inconclusive (no result: NS1 inh)
OCCN(Cc1cccnc1)Cc1ccccn1	AMA1 RON2 block 14µM (no result: SARS PLpro yeast, NS1 inh)
COc1ccc(N2c3ccccc3CN(Cc3ccccc3)[C@@H](C)[C@H]2Cc2cccnc2)cc1	AMA1 RON2 block 14.1µM (no result: SARS PLpro yeast, NS1 inh)
Nc1ccc2c(c1)Cc1ccccc1-2	AMA1 RON2 block inconclusive
O=C(O)C(=O)/C=C(\O)c1ccc(Br)cc1	none (no result: AMA1 RON2 block, SARS PLpro yeast)
COc1cc2c(cc1OC)[C@@]13CCN4C=C5CCO[C@H]6CC(=O)N2[C@@H]1C6[C@H]5C[C@H]43 (some centres not stated)	none (no result: AMA1 RON2 block, SARS PLpro yeast)
COc1ncnc2c1ncn2CCCNCc1ccc2c(c1)OCO2	none (no result: SARS PLpro yeast, NS1 inh)
O=C(C1CN(C(=O)c2cc3cc(Cl)ccc3o2)c2ccccc2O1)N1CCCCC1 (configuration not stated)	none (no result: NS1 inh)
O=C(Nc1cccc(S(=O)(=O)N2CCOCC2)c1)c1ccc2ccccc2n1	none
COc1ccc(N=CC2=C(O)CC(C)(C)CC2=O)cc1	SARS PLpro yeast 12.6µM
COc1ccccc1Nc1ccc2c(O)cc(S(=O)(=O)O)cc2c1	AMA1 RON2 block 20µM (no result: SARS PLpro yeast, NS1 inh)
c1ccc(-c2cnnc(-c3ccccn3)n2)cc1	AMA1 RON2 block 10µM (no result: SARS PLpro yeast, NS1 inh)
NCCNS(=O)(=O)c1cccc2c(Cl)cccc12	none (no result: AMA1 RON2 block, SARS PLpro yeast)
COc1ccc(OC)c(N=CC2=C(O)CC(C)(C)CC2=O)c1	none
CCOC(=O)CSc1nnc(NC(=O)CCc2ccccc2)s1	none
Cc1ccc(S(=O)(=O)NCC(=O)OC(C(=O)c2ccccc2)c2ccccc2)cc1 (configuration not stated)	AMA1 RON2 block 3.16µM
Cc1cc(N=Nc2ccccc2C)ccc1N	AMA1 RON2 block 11µM (no result: SARS PLpro yeast, NS1 inh)
CC(=O)c1ccc(N=Nc2ccc(N(C)C)cc2)cc1	AMA1 RON2 block inconclusive (no result: NS1 inh)
Cc1cc(-c2csc(N)n2)c(C)n1C	AMA1 RON2 block 28µM
O=S(=O)(O)c1cc(O)c2ccc(Nc3ccccc3)cc2c1	none (no result: SARS PLpro yeast, NS1 inh)
CC(=O)N1CCN(S(=O)(=O)c2cccc(C(=O)OCC(=O)N(CCC#N)c3ccc(F)cc3)c2)CC1	none (no result: NS1 inh)
COc1cccc(N2CCN(C(=O)CCNS(=O)(=O)c3ccc(F)c(F)c3)CC2)c1	none (no result: NS1 inh)
CN(C)S(=O)(=O)c1ccc(C(=O)N2CCN=C2SCc2cccnc2)cc1	SARS PLpro yeast 20µM
CCc1ccc(S(=O)(=O)/N=C2\C=C(Nc3ccc(O)cc3)C(=O)c3ccccc32)cc1	AMA1 RON2 block 25.1µM
O=S(=O)(O)c1cc(O)ccc1O	none (no result: NS1 inh)
Fc1cccc(/C=N/Nc2cc(N3CCOCC3)ncn2)c1	SARS PLpro yeast 2.82µM
CC(=O)N/C(=C\c1ccccc1)C(=O)OCCCOC(=O)/C(=C/c1ccccc1)NC(C)=O	none
O=C1c2ccccc2NC(c2ccc(Cl)cc2Cl)N1O (configuration not stated)	SARS PLpro yeast 14µM
CC(C)C[C@H]1CN=C(Nc2ccccc2)N1CC1CCC(C)CC1 (some centres not stated)	none
CCc1cccc2c(C(=O)CSc3nncn3-c3ccccc3OC)c[nH]c12	SARS PLpro yeast 13µM
CCc1nc(SCC(=O)Nc2ccc(F)cc2)c2c(=O)n(C)c(=O)n(C)c2n1	none
Cc1ccccc1C(=O)N1Cc2cnnn2-c2ccccc2C1C#N (configuration not stated)	none (no result: SARS PLpro yeast, NS1 inh)
O=C(O)[C@H](C1NCCS1)N1C(=O)c2ccccc2C1=O (some centres not stated)	none (no result: AMA1 RON2 block, SARS PLpro yeast)
Cc1ccc(S(=O)(=O)N(C)/N=C/c2ccc(N(C)C)cc2)cc1	AMA1 RON2 block 25µM
CC(=O)NC(NC(=S)Nc1ccc(N=Nc2ccccc2C)cc1C)C(Cl)(Cl)Cl (configuration not stated)	none
Nc1nc(N)nc(-c2ccccn2)n1	AMA1 RON2 block inconclusive
CCOC(=O)Cc1nn(Cc2nc(-c3ccc(C)cc3)cs2)c(=O)c2ccccc12	none
C(/C=C/c1ccco1)=N/N1CCN(c2ccccc2)CC1	AMA1 RON2 block inconclusive
O=C(O)C1=C(C2CCCCC2)C(=O)c2ccccc21	none (no result: SARS PLpro yeast, NS1 inh)
CCN(CC(=O)Nc1ccc(NC(C)=O)cc1)C(=O)c1cc([N+](=O)[O-])ccc1Sc1ccc(Cl)cc1	none (no result: SARS PLpro yeast, NS1 inh)
Cc1ccc(Cl)cc1NC1=C/C(=N\S(=O)(=O)c2cccs2)c2ccccc2C1=O	AMA1 RON2 block 4.47µM
C[C@](N)(Cc1ccc(O)c(O)c1)C(=O)O	AMA1 RON2 block 11µM
CN(C)[C@@H]1C(=O)C(C(N)=O)=C(O)[C@]2(O)C(=O)C3=C(O)c4c(O)cccc4[C@](C)(O)[C@H]3C[C@@H]12	none (no result: AMA1 RON2 block, SARS PLpro yeast)
c1ccc(-c2ccc(-c3ccc(C4=NCCN4)cc3)o2)cc1	none (no result: AMA1 RON2 block, SARS PLpro yeast)
Cc1ccc(NC2=C/C(=N\S(=O)(=O)c3cccs3)c3ccccc3C2=O)c(C)c1	AMA1 RON2 block 4.47µM

From PubChem
